Source: PubChem BioAssay (National Center for Advancing Translational Sciences (NCATS))
This is a sample that favours compounds with a hit; in the whole collection about 8% have one here.
Marburg entry: Marburg virus entry inhibition. Marburg virus pseudotype entry/binding inhibition, cell-based. Potency, µM (series often up to 49.2 µM), most hits filed as inhibitors. 18,000 tested, 6.5% active. AID 720532
Lassa entry: Lassa virus entry inhibition | Lassa virus pseudotyped entry inhibition, cell-based qHTS | Potency, µM (highest dose often 49.2 µM), most hits filed as inhibitors | 18,000 tested, 4.1% active | AID 720533
A number is an active result; 0 = inactive; ? = inconclusive; - = no result given; ! = not active in a repeat; [ ] = another dose, or the depositor's remark. Calls follow the shape of the full dose curve; tested in HEK293 cells.

SMILES | Marburg entry | Lassa entry
N[C@H](C(=O)O)c1ccc(O)c(C(=O)O)c1 | 0 | 0
CNC(=O)c1ncccc1Nc1nc(Nc2cc3c(cc2OC)CCCN3C(=O)CN(C)C)nc2[nH]ccc12 | 2.5µM | ?
COc1ccc2[nH]cc(CCN(C)C)c2c1 | 0 | 0
COC[C@H]1O[C@@H](c2c(OC)cc(OC)cc2OC)[C@H](OC)[C@@H](OC)[C@H]1OC | 0[8.59 µM] | 0[8.59 µM]
NC1CCc2cc(O)c(O)cc2C1 (stereo not given) | 22µM! | 0
O=C(O)c1cc(O)c2c(c1)C(=O)c1cccc(O)c1C2=O | 13µM | 0
CCCCCCCCN=C(N)c1ccc(C(=O)OCC2CCCCC2)cc1 | 2.8µM | 13µM
COc1ccc2cc1Oc1ccc(cc1)C[C@H]1c3c(cc4c(c3Oc3cc5c(cc3OC)CCN(C)[C@@H]5C2)OCO4)CCN1C | 1.78µM | ?
COc1ccc(NC(=O)OCCN2CCN(Cc3ccccc3)CCC2=O)cc1 | 0 | 0
COc1ccc(C[C@H](N)C(=O)N[C@H]2[C@@H](O)[C@H](n3cnc4c(N(C)C)ncnc43)O[C@@H]2CO)cc1 | 3.98µM | 4.47µM
CCn1c(-c2nonc2N)nc2cncc(C(=O)N3CCNCC3)c21 | 0 | 0
CCCCCCC(=O)O[C@H]1CC[C@H]2[C@@H]3CC[C@H]4CC(=O)C=C(C)[C@]4(C)[C@H]3CC[C@]12C | 0 | ?
O=C(NN=C1C[C@@H](O)[C@H](O)[C@H]2[C@@H]3C(=O)N(C[C@@H]4CCCO4)C(=O)[C@@H]3CC[C@@H]12)OCc1ccccc1 | 0[8.59 µM] | -
COc1ccc(CN2CCOc3ccc(CN4CCC(O)(c5cccnc5)CC4)cc3C2)cc1OC | ? | 0
CC[C@]1(O)CC(O[C@@H]2CC(N(C)C)C(O)C(C)O2)c2c(cc3c(c2O)C(=O)c2c(O)cccc2C3=O)C1C(=O)OC (stereo not given in full) | 20µM | 0
C#CCN1C(=O)C2(CC(C)=C[C@@H](C)O2)c2c(Br)cccc21 (stereo not given in full) | 0[8.59 µM] | 0[8.59 µM]
CC(C)NC[C@H](O)COc1cccc2ccccc12 | 16µM! | 0
CC1=C(C(=O)Nc2ccc3[nH]ncc3c2)C(c2ccc3ccccc3c2)CC(=O)N1 (stereo not given) | 0 | 0
O=c1[nH]c2ccccc2n1CCCN1CCN(C(c2ccccc2)c2ccccc2)CC1 | 16µM | ?
NCCCCCCNS(=O)(=O)c1cccc2c(Cl)cccc12 | 17.8µM! | ?
CCCOC(=O)NCCCN(C)C | 0 | 0
C=CCN1CC[C@]23CCCC[C@H]2[C@H]1Cc1ccc(O)cc13 | 28µM | ?
CC1OC(O[C@@H]2C(O)CC(O[C@@H]3C(O)C[C@@H](OC4CC[C@]5(C)[C@H](CC[C@H]6[C@@H]5CC[C@]5(C)C(C7=CC(=O)OC7)C(O)C[C@@]65O)C4)OC3C)OC2C)CC(O)C1O (stereo not given in full) | 0.63µM | 5µM
C=CCc1ccccc1OCC(O)CNC(C)C (stereo not given) | 11µM | 0
C[C@@H]1OC(OC2CC[C@@]3(C)C(CC[C@@]4(C)C3CC=C3C5CC(C)(C)CC[C@]5(C(=O)OC5OCC(O)[C@@H](O)[C@@H]5OC5O[C@@H](C)[C@H](O[C@H]6OC(CO)C(O)C(O)C6O)C(O)C5O)C(O)C[C@@]34C)C2(C)C)C(O)C(O)[C@H]1OC1OCC(O)C(O)[C@H]1O (stereo not given in full) | ? | 11.2µM
SMILES | Marburg entry | Lassa entry
CN1CCC(=C2c3ccccc3C=Cc3ccccc32)CC1 | 8.91µM | 28.2µM
O=C(c1ccnc(-n2cnnn2)c1)N1CCOc2ccc(C(O)CCc3ccccc3)cc2C1 (stereo not given) | 0 | 0
CC(C)[C@@H](OCc1ccccc1)[C@H](C)C=NO[C@H](C)c1cn([C@H](CO)Cc2ccccc2)nn1 | 0[8.59 µM] | 0[8.59 µM]
c1ccc2c(c1)Sc1ccccc1N2C[C@@H]1CN2CCC1CC2 | 0 | 0
O=S(=O)(N[C@@H](CO)Cc1ccccc1)c1cc(Cl)ccc1F | 0 | 0
C#C[C@@]1(OC(C)=O)CC[C@@H]2[C@@H]3CCC4=C[C@@H](OC(C)=O)CC[C@H]4[C@H]3CC[C@]21C | 0 | 0
C=CCN1c2ccccc2[C@]23CCC(=O)N(Cc4cc(OC)c(OC)c(OC)c4)C2=NC(C(=O)OC)=C(C(=O)OC)[C@H]13 | 0[8.59 µM] | 0[8.59 µM]
CCCCCCN1C[C@@H](O)[C@H](n2cc(COC(=O)c3ccccc3)nn2)C[C@H]1c1ccccc1 | 0 | 0
O=C1C=CC(=C(c2ccc(O)cc2)c2ccc(O)cc2)C=C1 | 13µM | 8.9µM
O=C(CO)[C@@H](O)[C@H](O)[C@H](O)CO | 0 | 0
CC(C)=CCC[C@](C)(O[C@@H]1O[C@H](CO)[C@@H](O)[C@H](O)[C@H]1O)[C@H]1CC[C@]2(C)[C@@H]1[C@H](O)C[C@@H]1[C@@]3(C)CC[C@H](O[C@@H]4O[C@H](CO)[C@@H](O)[C@H](O)[C@H]4O[C@@H]4O[C@H](CO)[C@@H](O)[C@H](O)[C@H]4O)C(C)(C)[C@@H]3[C@@H](O)C[C@]12C | ? | 0
COc1ccc([C@]23Cc4cc(C#N)ccc4[C@H](O2)C2=C(CC4(CCCCC4)OC2=O)O3)cc1 | 0[8.59 µM] | 0[8.59 µM]
CCOC(=O)c1ccc(OC(=O)CCCCCN=C(N)N)cc1 | 0 | 0
CCCC[C@]12Cc3cc(OC)c(OC)cc3[C@H](O1)c1c(cc(-c3ccccc3)oc1=O)O2 | 0[8.59 µM] | 0[8.59 µM]
C#CCCCON=C1C[C@@H](O)[C@H](O)[C@H]2[C@@H]3C(=O)N(Cc4ccc5c(c4)OCO5)C(=O)[C@@H]3CC[C@@H]12 | 0[8.59 µM] | 0[8.59 µM]
C[C@H]1[C@@H](c2ccccc2)Oc2c(Cl)cccc2S(=O)(=O)N1Cc1ccc(F)cc1 | ? | 0
CN(C)c1nc(NC2CCC(NC(=O)c3ccc(F)c(F)c3)CC2)nc2ccccc12 (stereo not given) | 2.82µM | 15.8µM
Cn1cc(C2=C(c3cn(CCCSC(=N)N)c4ccccc34)C(=O)NC2=O)c2ccccc21 | 15.8µM | 17.8µM
Fc1ccc(-c2nn3ccccc3c2-c2ccncc2)cc1 | ? | 0
